Laboratory results published in the supplement of paper PMC11219838.
Values without a mark were called inactive.

What follows are compounds tested on Caenorhabditis elegans dauer (daf-2(e1370)) (assay: proportion of mobile C. elegans dauer larvae relative to DMSO control (fraction of DMSO control); higher = more viable, less nematicidal, active = 0.63 or less; extreme values may be limits of the assay). Details: 60 µM; 5 days; temperature: 20 °C.
Procedure: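 DODA library (846 commercial 1,3,4- and 1,2,4-oxadiazole compounds plus commercial nematicide controls) screened at a single dose of 60 µM (0.6% DMSO) in 96-well plates, two biological replicates. Read-outs: C. elegans N2 L1 survival/reproduction score at day 6, 20 °C (0: 0-10 worms, 1: 11-20, 2: 21-50, 3: >50, 4: overgrown/starved). C. elegans daf-2 dauer, D. dipsaci and M. hapla J2 mobility at day 5, 20 °C, and P. penetrans mobility at day 5, 20 °C, each relative to DMSO controls. M. hapla egg hatching at day 12, 25 °C, relative to the mean of 8 DMSO wells on the same plate.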
For `O=C(CSc1nnc(-c2ccco2)o1)Nc1cccc(Cl)c1Cl`, the “proportion of mobile C. elegans dauer larvae” value (from here on “proportion”) was 1. With `COc1ccccc1CC(=O)Nc1ccc(-c2noc(-c3ccccc3C)n2)cc1` the “proportion” value was 1. For `c1cc(-c2noc(C34CC5CC(CC(C5)C3)C4)n2)ccn1`, the “proportion” value was 1. For `O=C(CSc1nnc(-c2ccc(Br)cc2)o1)NC1CCCCC1`, the “proportion” value was 1. With `CCOc1nc(C)ccc1-c1noc(-c2ccccc2F)n1` the “proportion” value was 1. In the case of `COc1ccccc1-c1nc(-c2ccc(Br)cc2)no1`, the “proportion” value is reported as 1. `Clc1ccc(-c2nc(-c3ccncc3)no2)cc1Cl` was tested, and the “proportion” value was 1. With `Cc1ccccc1CSc1nnc(-c2ccccc2)o1` the “proportion” value was 1. In the case of `CC(=O)Nc1ccc(NC(=O)c2ccccc2-c2nc(-c3cccc(C)c3)no2)cc1`, the “proportion” value is reported as 1. For `Cc1cccc(-c2noc(-c3ccc(C)cc3Cl)n2)c1`, the “proportion” value was 1. `Cc1ccccc1-c1noc(-c2ccccc2C(=O)NCc2ccccc2)n1` was tested, and the “proportion” value was 1. In the case of `Cc1cccc(-c2noc(-c3ccccc3Br)n2)c1`, the “proportion” value is reported as 1. For `COc1ccc(Cl)cc1-c1noc(COc2ccccc2C)n1`, the “proportion” value was 1. With `Fc1ccc(-c2nc(-c3ccc4c(c3)OCO4)no2)cc1` the “proportion” value was 1. For `CCC(=O)Nc1ccccc1-c1nc(-c2ccccn2)no1`, the “proportion” value was 1. For `CCOc1nc(-c2ccccc2)ccc1-c1noc(-c2ccccc2F)n1`, the “proportion” value was 1. In the case of `Cc1cccc(-c2noc(COc3ccc(Cl)cc3C)n2)c1`, the “proportion” value is reported as 1. For `CCOc1ccccc1-c1nc(-c2ccc(Br)cc2)no1`, the “proportion” value was 1. In the case of `O=C(Nc1ccc(-c2noc(COc3ccccc3)n2)cc1)c1ccc(F)cc1`, the “proportion” value is reported as 1. For `Cc1cccc(OC(C)c2nc(-c3cccnc3)no2)c1` (stereo not given), the “proportion” value was 1. In the case of `Cc1ccc(C(=O)Nc2ccccc2-c2nc(-c3ccncc3)no2)cc1C`, the “proportion” value is reported as 1. For `COc1ccc(-c2noc(COc3ccccc3Cl)n2)cc1`, the “proportion” value was 1. `Cc1ccc(OC(C)c2nc(-c3cccnc3)no2)cc1` (stereo not given) was tested, and the “proportion” value was 1. `CCCCC(=O)Nc1ccccc1-c1nc(-c2ccccn2)no1` was tested, and the “proportion” value was 1. With `Cc1ccccc1-c1nc(-c2ccccc2Cl)no1` the “proportion” value was 1. `COc1nc(-c2ccc(C)cc2)ccc1-c1noc(-c2cccc(C)c2)n1` was tested, and the “proportion” value was 1. In the case of `COc1ccc(OC(C)c2nc(-c3cccnc3)no2)cc1` (stereo not given), the “proportion” value is reported as 1. With `Clc1ccccc1CSc1nnc(-c2ccncc2)o1` the “proportion” value was 1. For `Cc1ccccc1-c1nnc(SCC(=O)Nc2cc(C(F)(F)F)ccc2N2CCOCC2)o1`, the “proportion” value was 1. `COc1cccc(OCc2nc(-c3cccc(Br)c3)no2)c1` was tested, and the “proportion” value was 1. For `Cc1ccc(-c2noc(COc3ccc(Cl)cc3)n2)cc1`, the “proportion” value was 1. In the case of `COc1cccc(-c2noc(-c3cc(C)ccc3C)n2)c1`, the “proportion” value is reported as 1. For `O=C(CSc1nnc(-c2cccc(F)c2)o1)Nc1ccccc1C(=O)c1ccccc1`, the “proportion” value was 1. For `CCOc1cc(-c2nc(-c3cc4ccccc4nc3OC)no2)cc(OCC)c1OCC`, the “proportion” value was 1. `Brc1ccccc1-c1nc(-c2ccncc2)no1` was tested, and the “proportion” value was 0.274 (active). In the case of `COc1ccc(-c2noc(-c3ccc(C)cc3)n2)cc1`, the “proportion” value is reported as 1. `CCc1nnc(NC(=O)CSc2nnc(-c3cccc(C)c3)o2)s1` was tested, and the “proportion” value was 1. With `CCCc1ccc(-c2nc(-c3ccc(F)cc3)no2)cc1` the “proportion” value was 0.714. With `O=C(Nc1cccc(-c2noc(-c3cccnc3)n2)c1)c1cccs1` the “proportion” value was 1. For `Cc1cccc(-c2noc(-c3ccccc3Cl)n2)c1`, the “proportion” value was 1.
